Measured values: PubChem BioAssay (EPA / NIEHS)
Calls of active or inactive are those of the source. Rule for the calls: active = hit-call score of the fitted dose curve at least 0.9, where 1 is the maximum; inactive = score below 0.9.

Key:
[1] = CEETOX_H295R_CORTIC: CeeTox H295R High-throughput Steroidogenesis Assay for Corticosterone (CORTIC) (AID 2283437); settings: actives raise or lower the signal;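 note: corticosterone secreted into medium quantified by mass spectrometry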
In short: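 Steps: seed H295R, adhere overnight; 10 uM forskolin 48 h; replace with chemical (0.1% DMSO) 48 h; extract medium with MTBE; quantify corticosterone by HPLC-MS/MS; score bidirectionally vs DMSO.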

[2] = CEETOX_H295R_DOC: CeeTox H295R High-throughput Steroidogenesis Assay for DOC (AID 2283439); settings: actives raise or lower the signal
In short: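 Human adrenocortical H295R cells, passages up to 10, received 10 uM forskolin for 48 h before chemical addition. After another 48 h exposure in 0.1% DMSO, secreted DOC was measured by LC-MS/MS, with gain or loss fitted against DMSO controls.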

[3] = CEETOX_H295R_ESTRADIOL: CeeTox H295R High-throughput Steroidogenesis Assay for Estradiol (AID 2283440); settings: actives raise or lower the signal;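 note: estradiol secreted into medium quantified by LC-MS/MS after dansyl derivatisation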
In short: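 Readout is estradiol in conditioned medium, quantified by reverse-phase HPLC-MS/MS against a 7-point standard curve. Cells: H295R, forskolin-stimulated, then dosed 48 h in 0.1% DMSO; activity fitted in both directions relative to DMSO.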

[4] = CEETOX_H295R_ESTRONE: CeeTox H295R High-throughput Steroidogenesis Assay for Estrone (AID 2283441); settings: actives raise or lower the signal;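 note: estrone secreted into medium measured by LC-MS/MS after dansyl derivatization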;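 for AC50: human adrenal H295R cells prestimulated with forskolin for two days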
In short: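 Forskolin-stimulated H295R cells are treated 48 h with chemical, and estrone in the medium is measured by LC-MS/MS. Activity is fitted in both directions relative to DMSO controls, with chemicals diluted until MTT viability reaches at least 70%.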

[5] = CEETOX_H295R_PROG: CeeTox H295R High-throughput Steroidogenesis Assay for Progesterone (PROG) (AID 2283442); settings: actives raise or lower the signal
In short: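 Measured analyte is progesterone secreted by H295R cells at 48 h of chemical treatment, following 10 uM forskolin priming. Quantitation used HPLC-MS/MS against a 7-point standard curve; cytotoxicity was checked by MTT absorbance.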

[6] = read-out: Tumor necrosis factor receptor superfamily member 6 (Homo sapiens) (UniProt P25445); test: LTEA_HepaRG_FAS: Life Technologies and Expression Analysis (LTEA) Assay for Fas cell surface death receptor (FAS) using HepaRG (AID 2283447); settings: mRNA level, 48 h; actives raise or lower the signal
In short: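 Differentiated human HepaRG cells, pre-cultured 48 h, were exposed in duplicate for 48 h to 8-point half-log concentrations (top 100 uM, 0.5% DMSO) in serum-free induction medium; FAS mRNA measured by qRT-PCR, normalized to ACTB/GAPDH/POLR2A, bidirectional fit versus DMSO.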

[7] = read-out: Fatty acid synthase (Homo sapiens) (UniProt P49327); test: LTEA_HepaRG_FASN: Life Technologies and Expression Analysis (LTEA) Assay for Fatty Acid Synthase (FASN) using HepaRG (AID 2283448); settings: mRNA level, 48 h; actives raise or lower the signal
In short: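 HepaRG, 48 h exposure, 8-pt half-log series top 100 uM, 0.5% DMSO vehicle, duplicates. Readout: FASN transcript by Fluidigm qRT-PCR; housekeeping-normalized; bidirectional curve fit vs DMSO baseline.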

[8] = read-out: Cyclin D2 (CCND2), CCND2 (gene 894); test: LTEA_HepaRG_CCND2: Life Technologies and Expression Analysis (LTEA) Assay for Cyclin D2 (CCND2) using HepaRG (AID 2283449); settings: mRNA level, 48 h; actives raise or lower the signal;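 note: CCND2 transcript measured by TaqMan qRT-PCR and normalised to three housekeeping genes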
In short: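 In this HepaRG study, an eight-point concentration series (max 100 uM, 0.5% DMSO) is applied for 48 h. CCND2 mRNA change is derived by qRT-PCR normalised to ACTB, GAPDH and POLR2A.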

[9] = read-out: Cyclin Dependent Kinase Inhibitor 1A (CDKN1A), CDKN1A (gene 1026); test: LTEA_HepaRG_CDKN1A: Life Technologies and Expression Analysis (LTEA) Assay for Cyclin Dependent Kinase Inhibitor 1A (CDKN1A) using HepaRG (AID 2283450); settings: mRNA level, 48 h; actives raise or lower the signal
In short: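 Gain or loss of CDKN1A transcript is scored by bidirectional fitting against 0.5% DMSO vehicle. Human HepaRG cultures receive chemicals for 48 h across an 8-point series peaking at 100 uM; expression comes from qRT-PCR.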

[10] = read-out: catalase (CAT), CAT (gene 847); test: LTEA_HepaRG_CAT: Life Technologies and Expression Analysis (LTEA) Assay for catalase (CAT) using HepaRG (AID 2283452); settings: mRNA level, 48 h; actives raise or lower the signal;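 for AC50: TaqMan qRT-PCR signal normalized to ACTB GAPDH and POLR2A housekeeping genes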
In short: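 Differentiated HepaRG cells in serum-free induction medium were dosed 48 h in duplicate, eight half-log concentrations from 100 uM in 0.5% DMSO. Transcript measured by TaqMan qRT-PCR, normalised to ACTB/GAPDH/POLR2A, fitted bidirectionally against DMSO.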

[11] = read-out: flavin-containing dimethylaniline monooxygenases 3 (FMO3), FMO3 (gene 2328); test: LTEA_HepaRG_FMO3: Life Technologies and Expression Analysis (LTEA) Assay for flavin-containing dimethylaniline monooxygenases 3 (FMO3) using HepaRG (AID 2283453); settings: mRNA level, 48 h; actives raise or lower the signal;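 for AC50: FMO3 transcript by TaqMan qRT-PCR normalized to ACTB GAPDH and POLR2A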
In short: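 Eight-point concentration-response in serum-free HepaRG cultures (top 100 uM, 0.5% DMSO, 48 h). Read-out: FMO3 mRNA level normalized to three endogenous control genes, fitted bidirectionally versus vehicle.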

[12] = read-out: Cytochrome P450 (CYP1A1), CYP1A1 (gene 1543); test: LTEA_HepaRG_CYP1A1: Life Technologies and Expression Analysis (LTEA) Assay for Cytochrome P450 (CYP1A1) using HepaRG (AID 2283454); settings: mRNA level, 48 h; actives raise or lower the signal
In short: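 Using HepaRG cultures with 0.5% DMSO as vehicle, eight-concentration exposures (max 100 uM) lasted 48 h. Transcript levels were measured by TaqMan qRT-PCR and normalized to ACTB, GAPDH and POLR2A.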

[13] = read-out: CFLAR gene, CFLAR (gene 8837); test: LTEA_HepaRG_CFLAR: Life Technologies and Expression Analysis (LTEA) Assay for CFLAR gene using HepaRG (AID 2283455); settings: mRNA level, 48 h; actives raise or lower the signal
In short: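 Gain- or loss-of-signal changes in CFLAR transcript were fitted bidirectionally relative to 0.5% DMSO. Cells (HepaRG, duplicate wells) were dosed for 48 h across eight half-log concentrations topping at 100 uM; quantitation by TaqMan qRT-PCR.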

[14] = read-out: Forkhead box O1 (FOXO1), FOXO1 (gene 2308); test: LTEA_HepaRG_FOXO1: Life Technologies and Expression Analysis (LTEA) Assay for Forkhead box O1 (FOXO1) using HepaRG (AID 2283456); settings: mRNA level, 48 h; actives raise or lower the signal
In short: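 Using one lot of HepaRG hepatic cells kept in 0.5% DMSO, the team applied test chemicals in duplicate, half-log dilutions from 100 uM, for 48 h. Expression, normalised to ACTB/GAPDH/POLR2A, was compared with vehicle in either direction.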

[15] = read-out: growth arrest and DNA damage 45 (GADD45A), GADD45A (gene 1647); test: LTEA_HepaRG_GADD45A: Life Technologies and Expression Analysis (LTEA) Assay for growth arrest and DNA damage 45 (GADD45A) using HepaRG (AID 2283458); settings: mRNA level, 48 h; actives raise or lower the signal
In short: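 HepaRG, 48 h exposure, 8 conc. (top 100 uM, half-log steps), 0.5% DMSO vehicle, duplicates. Read-out: qRT-PCR mRNA level, housekeeping-normalized (ACTB/GAPDH/POLR2A). Curves fit bidirectionally vs DMSO baseline.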

[16] = read-out: Forkhead box O3 (FOXO3), FOXO3 (gene 2309); test: LTEA_HepaRG_FOXO3: Life Technologies and Expression Analysis (LTEA) Assay for Forkhead box O3 (FOXO3) using HepaRG (AID 2283459); settings: mRNA level, 48 h; actives raise or lower the signal
In short: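 Gene-expression endpoint: FOXO3 transcript level by qRT-PCR in HepaRG cultures treated 48 h with chemicals up to 100 uM (half-log, 0.5% DMSO vehicle).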

[17] = CEETOX_H295R_ANDR: CeeTox H295R High-throughput Steroidogenesis Assay for Androstenedione (ANDR) (AID 2283436); settings: actives raise or lower the signal;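 note: human H295R adrenal cells exposed for 48 h with androstenedione measured in medium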
In short: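 Steroidogenesis in H295R adrenal cells after 48 h dosing; androstenedione quantified by LC-MS/MS, with DMSO as negative control and baseline for bidirectional curve fitting.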

[18] = CEETOX_H295R_CORTISOL: CeeTox H295R High-throughput Steroidogenesis Assay for Cortisol (AID 2283438); settings: actives raise or lower the signal;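 note: cortisol secreted into medium quantified by LC-MS/MS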
In short: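 Read-out: cortisol in culture medium by reverse-phase C18 HPLC with ESI-positive tandem MS, after MTBE liquid-liquid extraction. Cells: human adrenal H295R, forskolin-primed (10 uM, 48 h) before 48 h chemical exposure in 0.1% DMSO.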

[19] = CEETOX_H295R_TESTO: CeeTox H295R High-throughput Steroidogenesis Assay for Testosterone (TESTO) (AID 2283457); settings: actives raise or lower the signal;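 for AC50: cells exposed to chemicals for 48 h before medium collection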
In short: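 Steroidogenesis in H295R cells following OECD 456 with minor changes; 48 h exposure. Medium testosterone by HPLC-MS/MS, DMSO as baseline, with MTT viability run in parallel.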

[20] = read-out: Cyclin D1 (CCND1), CCND1 (gene 595); test: LTEA_HepaRG_CCND1: Life Technologies and Expression Analysis (LTEA) Assay for Cyclin D1 (CCND1) using HepaRG (AID 2283451); settings: mRNA level, 48 h; actives raise or lower the signal;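 for AC50: TaqMan qRT-PCR transcript level normalised to ACTB GAPDH and POLR2A housekeeping genes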
In short: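 Expression change is measured by qRT-PCR in HepaRG cells after 48 h treatment across eight concentrations topping at 100 uM, with duplicate wells and DMSO (0.5%) serving as baseline for bidirectional fitting.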

Measured: AC50

Sequence of Fatty acid synthase (Homo sapiens) (P49327 whole entry, looked up): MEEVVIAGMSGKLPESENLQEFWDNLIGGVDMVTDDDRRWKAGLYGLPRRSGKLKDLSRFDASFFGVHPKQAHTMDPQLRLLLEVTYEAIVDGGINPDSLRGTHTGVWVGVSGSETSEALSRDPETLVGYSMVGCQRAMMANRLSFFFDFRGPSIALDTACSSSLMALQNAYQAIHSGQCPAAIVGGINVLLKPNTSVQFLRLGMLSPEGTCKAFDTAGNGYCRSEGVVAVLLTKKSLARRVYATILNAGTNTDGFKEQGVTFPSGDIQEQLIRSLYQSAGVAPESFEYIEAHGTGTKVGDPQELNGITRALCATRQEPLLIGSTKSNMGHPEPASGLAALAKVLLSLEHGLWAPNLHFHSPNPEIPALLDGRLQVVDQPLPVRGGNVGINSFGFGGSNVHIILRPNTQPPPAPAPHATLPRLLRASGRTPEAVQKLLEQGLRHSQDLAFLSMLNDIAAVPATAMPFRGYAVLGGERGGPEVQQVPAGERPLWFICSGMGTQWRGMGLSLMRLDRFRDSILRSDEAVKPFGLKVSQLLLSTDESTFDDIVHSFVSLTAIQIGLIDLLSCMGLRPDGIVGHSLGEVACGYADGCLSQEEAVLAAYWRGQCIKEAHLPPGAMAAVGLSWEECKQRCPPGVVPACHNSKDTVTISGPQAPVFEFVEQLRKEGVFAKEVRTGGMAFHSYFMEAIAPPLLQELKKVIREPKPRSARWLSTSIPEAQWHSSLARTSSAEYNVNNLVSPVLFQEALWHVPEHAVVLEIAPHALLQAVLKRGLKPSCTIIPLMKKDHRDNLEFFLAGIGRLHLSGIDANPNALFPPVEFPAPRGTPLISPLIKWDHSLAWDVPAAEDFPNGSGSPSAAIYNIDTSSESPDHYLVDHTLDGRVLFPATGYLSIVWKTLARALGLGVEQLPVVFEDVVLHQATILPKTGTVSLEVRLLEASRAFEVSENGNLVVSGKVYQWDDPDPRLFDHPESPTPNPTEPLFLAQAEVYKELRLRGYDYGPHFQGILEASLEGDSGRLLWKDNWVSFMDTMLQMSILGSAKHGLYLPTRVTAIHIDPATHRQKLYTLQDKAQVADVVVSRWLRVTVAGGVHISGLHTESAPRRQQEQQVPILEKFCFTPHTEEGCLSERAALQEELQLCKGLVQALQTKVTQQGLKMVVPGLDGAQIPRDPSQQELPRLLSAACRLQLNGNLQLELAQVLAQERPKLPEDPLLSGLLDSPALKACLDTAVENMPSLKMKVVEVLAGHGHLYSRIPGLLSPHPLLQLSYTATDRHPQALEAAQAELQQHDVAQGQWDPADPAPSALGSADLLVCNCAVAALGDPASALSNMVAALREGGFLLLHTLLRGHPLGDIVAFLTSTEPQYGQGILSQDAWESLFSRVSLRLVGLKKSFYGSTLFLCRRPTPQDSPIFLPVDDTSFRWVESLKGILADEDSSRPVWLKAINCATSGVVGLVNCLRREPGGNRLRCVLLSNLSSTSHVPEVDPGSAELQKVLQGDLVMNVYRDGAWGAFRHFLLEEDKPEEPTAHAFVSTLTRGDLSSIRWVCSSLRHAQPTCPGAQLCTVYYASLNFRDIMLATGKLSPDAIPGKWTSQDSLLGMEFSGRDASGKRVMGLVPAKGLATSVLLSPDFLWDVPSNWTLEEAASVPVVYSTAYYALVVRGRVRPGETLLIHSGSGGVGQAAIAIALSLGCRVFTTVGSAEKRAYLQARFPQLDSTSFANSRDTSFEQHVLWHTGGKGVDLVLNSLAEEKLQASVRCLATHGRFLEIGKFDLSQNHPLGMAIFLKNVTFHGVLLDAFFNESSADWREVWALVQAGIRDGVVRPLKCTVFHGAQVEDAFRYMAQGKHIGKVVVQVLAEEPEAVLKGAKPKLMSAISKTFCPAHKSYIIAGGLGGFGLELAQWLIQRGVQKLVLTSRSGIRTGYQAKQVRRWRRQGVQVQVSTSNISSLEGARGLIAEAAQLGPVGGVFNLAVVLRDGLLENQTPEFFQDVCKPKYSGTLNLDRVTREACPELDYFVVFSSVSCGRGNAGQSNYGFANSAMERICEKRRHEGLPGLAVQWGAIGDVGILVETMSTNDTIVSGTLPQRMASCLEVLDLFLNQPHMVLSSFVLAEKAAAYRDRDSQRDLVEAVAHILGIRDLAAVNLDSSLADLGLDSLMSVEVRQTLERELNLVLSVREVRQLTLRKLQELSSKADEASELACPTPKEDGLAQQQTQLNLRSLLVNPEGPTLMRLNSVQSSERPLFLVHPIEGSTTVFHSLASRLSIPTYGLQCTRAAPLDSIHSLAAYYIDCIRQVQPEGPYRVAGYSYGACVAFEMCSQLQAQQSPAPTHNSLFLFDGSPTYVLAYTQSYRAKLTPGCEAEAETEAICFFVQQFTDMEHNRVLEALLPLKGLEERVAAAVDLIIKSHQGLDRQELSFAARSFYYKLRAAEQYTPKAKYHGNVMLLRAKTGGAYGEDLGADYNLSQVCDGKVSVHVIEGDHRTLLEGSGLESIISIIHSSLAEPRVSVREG

CCCCCOC(=O)c1ccccc1C(=O)OCCCCC
active: [12] 18 µM
not listed: [17] | [18] | [19] | [20]
inactive: all other assays above

Cc1cc(N=Nc2ccccc2C)ccc1N
active: [1] 2.24 µM | [5] 2.5 µM | [6] 3.37 µM | [7] 2.9 µM | [9] 3.36 µM | [10] 3.32 µM | [11] 4.86 µM | [12] 1.05 µM | [13] 2.75 µM | [15] 3.52 µM | [16] 5.56 µM
inactive: [17] | [18] | [2] | [8] | [19]

CC(C)N(Cc1ccccc1)C(=O)C(C)(C)C
active: [12] 50 µM
not listed: [1] | [2] | [3] | [4] | [13] | [18] | [20]
inactive: all other assays above

O=[N+]([O-])c1ccc(Oc2ccc(Cl)cc2Cl)cc1
active: [7] 50 µM | [11] 50 µM | [12] 22.8 µM
not listed: [3] | [4] | [17] | [18] | [19] | [20]
inactive: all other assays above

CCOC(=O)[C@]1(c2ccccc2)Oc2ccccc2[C@@H]1N
active: [1] 0.33 µM | [18] 2.9 µM | [2] 2.52 µM | [7] 41.6 µM | [9] 78.3 µM | [20] 77.5 µM | [10] 88.2 µM | [11] 78.6 µM | [12] 13 µM | [14] 83.3 µM | [15] 76.2 µM
inactive: [5] | [8] | [13] | [16]

CNC(=O)Oc1cccc2c1OC(C)(C)C2
active: [4] 0.494 µM | [12] 50 µM | [15] 0.0409 µM
inactive: all other assays above

Nc1ccc(Oc2ccc(N)cc2)cc1
active: [1] 0.493 µM | [18] 26.9 µM | [2] 1.21 µM | [5] 9.14 µM | [12] 37.5 µM
not listed: [3] | [4] | [8] | [17] | [19]
inactive: all other assays above

Nc1ccc(Cc2ccc(N)cc2)cc1
active: [18] 24 µM | [2] 65.5 µM | [5] 3.84 µM | [12] 32.3 µM
not listed: [3] | [4] | [8] | [17] | [19]
inactive: all other assays above

COP(=S)(OC)SCN1C(=O)c2ccccc2C1=O
active: [12] 30.9 µM
not listed: [3] | [4] | [17] | [19]
inactive: all other assays above

CC(C)(C)C(O)(CCc1ccc(Cl)cc1)Cn1cncn1 (stereo not drawn)
active: [18] 5.75 µM | [2] 0.26 µM | [5] 0.121 µM | [7] 3.08 µM | [9] 88.7 µM | [11] 76.7 µM | [12] 6.47 µM
not listed: [3] | [4] | [17] | [19] | [20]
inactive: all other assays above

C[C@]12C=CC3=C4CCC(=O)C=C4CC[C@H]3[C@@H]1CC[C@@H]2O
inactive: [6] | [8] | [9] | [20] | [13] | [14] | [15] | [16]
active: [17] 90.1 µM | [5] 0.0975 µM | [7] 61 µM | [10] 50 µM | [11] 20.3 µM | [19] 83 µM

Cn1cc(-c2ccccc2)c(=O)c(-c2cccc(C(F)(F)F)c2)c1
active: [7] 9.92 µM | [9] 63.8 µM | [12] 32.6 µM | [13] 9.92 µM
not listed: [3] | [4] | [14] | [17] | [19]
inactive: all other assays above

CCOc1cccc(C2(N3CCN(c4ccccc4)CC3)CCC(C)CC2)c1 (stereo not drawn)
active: [1] 23.6 µM | [2] 29.8 µM | [5] 35.5 µM | [12] 35.9 µM
not listed: [3] | [4] | [14] | [17] | [19] | [20]
inactive: all other assays above

Cc1cccc(N)c1N
active: [5] 15.4 µM | [7] 33.4 µM | [20] 50 µM | [10] 50 µM | [11] 61.7 µM | [12] 6.92 µM | [13] 50 µM | [16] 50 µM
inactive: [1] | [18] | [2] | [6] | [9] | [14] | [15]
